The values that follow come from article PMC7862700, “An all-to-all approach to the identification of sequence-specific readers for epigenetic DNA modifications on cytosine”.

Holding throughout (assay): DAPPL (digital affinity profiling via proximity ligation, sequencing); 10 mM Tris-HCl pH 7.5, 50 mM NaCl, 1 mM DTT, 4% glycerol, room temperature, 30 min; GST-TFs on glutathione beads, 16-mer random dsDNA library, 0.1% formaldehyde crosslink after washing; high values mean tight binding
The target in one assay is T1, FEV (Homo sapiens, UniProt Q99581 1-238).
T1 sequence: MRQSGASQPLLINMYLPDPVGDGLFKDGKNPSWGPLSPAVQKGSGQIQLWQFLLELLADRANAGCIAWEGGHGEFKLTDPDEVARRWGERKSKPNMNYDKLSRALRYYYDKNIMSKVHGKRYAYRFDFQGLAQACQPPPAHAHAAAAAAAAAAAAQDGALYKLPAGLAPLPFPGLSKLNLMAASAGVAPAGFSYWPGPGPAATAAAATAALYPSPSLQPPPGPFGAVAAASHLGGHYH
As to conditions: protein: recombinant; tags: N-terminal GST; dsDNA, one strand shown. In a few lines: (§1)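 Beads coated with glutathione captured GST-fused human transcription factors that had been expressed in yeast, and the factors were then given DNA barcodes and pooled with a tag-only sample. The pools were incubated with 200 nmole of a random double-stranded 16-mer DNA library in Tris/NaCl/DTT/glycerol buffer for 30 min at room temperature, washed, crosslinked with 0.1% formaldehyde and proximity-ligated with BsaI/T4 ligase at 37 °C for 1 h. PCR amplification and Illumina NextSeq500 sequencing came last. Binding signal is each hexamer's read frequency for a factor divided by its frequency for the tag-only sample.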

Another assay has as its target ETV5 (Homo sapiens, UniProt P41161 1-510). As to conditions: protein: recombinant; tags: N-terminal GST; dsDNA, one strand shown. In a few lines: as §1
The next assay addresses HSF1 (Homo sapiens, UniProt Q00613 1-529). As to conditions: protein: recombinant; tags: N-terminal GST; chain copies: 3; dsDNA, one strand shown. In a few lines: as §1
Another assay has as its target T2, SPIC (Homo sapiens, UniProt Q8N5J4 1-248).
T2 sequence: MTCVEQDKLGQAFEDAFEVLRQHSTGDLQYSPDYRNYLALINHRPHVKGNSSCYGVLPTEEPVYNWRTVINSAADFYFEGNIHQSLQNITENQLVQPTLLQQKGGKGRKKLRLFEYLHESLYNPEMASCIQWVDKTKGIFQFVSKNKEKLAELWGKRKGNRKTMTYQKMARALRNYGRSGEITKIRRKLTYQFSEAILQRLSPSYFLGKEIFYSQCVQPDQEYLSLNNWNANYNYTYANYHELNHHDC
As to conditions: protein: recombinant; tags: N-terminal GST; dsDNA, one strand shown. In a few lines:
as §1

The target in a further assay is ELF4 (Homo sapiens, UniProt Q99607 1-663). As to conditions: protein: recombinant; tags: N-terminal GST; dsDNA, one strand shown. In a few lines:
as §1

The next assay deals with T3, ELK4 (Homo sapiens, UniProt P28324-2 1-405).
T3 sequence: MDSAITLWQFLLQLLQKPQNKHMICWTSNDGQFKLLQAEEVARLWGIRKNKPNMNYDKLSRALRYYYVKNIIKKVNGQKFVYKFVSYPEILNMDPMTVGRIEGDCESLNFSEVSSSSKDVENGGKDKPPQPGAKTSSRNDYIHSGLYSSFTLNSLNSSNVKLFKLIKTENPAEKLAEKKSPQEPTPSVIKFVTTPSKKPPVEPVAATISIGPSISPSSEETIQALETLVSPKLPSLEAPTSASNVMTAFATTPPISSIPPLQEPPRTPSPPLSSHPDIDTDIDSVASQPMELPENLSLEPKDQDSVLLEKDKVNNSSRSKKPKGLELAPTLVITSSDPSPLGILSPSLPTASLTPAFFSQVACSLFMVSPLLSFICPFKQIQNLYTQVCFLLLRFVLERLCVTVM
As to conditions: protein: recombinant; tags: N-terminal GST; dsDNA, one strand shown. In a few lines:
as §1

The next assay concerns the target T4, ETV2 (Homo sapiens, UniProt O00321 1-342).
T4 sequence: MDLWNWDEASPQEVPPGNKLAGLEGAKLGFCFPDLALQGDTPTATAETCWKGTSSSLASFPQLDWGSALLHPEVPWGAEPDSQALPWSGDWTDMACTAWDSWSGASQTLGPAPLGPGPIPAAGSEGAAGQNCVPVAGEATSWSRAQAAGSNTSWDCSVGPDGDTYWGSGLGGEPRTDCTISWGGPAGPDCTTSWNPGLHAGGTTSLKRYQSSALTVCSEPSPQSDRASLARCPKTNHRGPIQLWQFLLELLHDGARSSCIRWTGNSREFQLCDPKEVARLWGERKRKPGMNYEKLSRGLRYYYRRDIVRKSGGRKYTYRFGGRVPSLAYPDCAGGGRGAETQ
As to conditions: protein: recombinant; tags: N-terminal GST; dsDNA, one strand shown. The method, boiled down:
as §1

Another assay deals with T5, ELF3 (Homo sapiens, UniProt P78545 1-371).
T5 sequence: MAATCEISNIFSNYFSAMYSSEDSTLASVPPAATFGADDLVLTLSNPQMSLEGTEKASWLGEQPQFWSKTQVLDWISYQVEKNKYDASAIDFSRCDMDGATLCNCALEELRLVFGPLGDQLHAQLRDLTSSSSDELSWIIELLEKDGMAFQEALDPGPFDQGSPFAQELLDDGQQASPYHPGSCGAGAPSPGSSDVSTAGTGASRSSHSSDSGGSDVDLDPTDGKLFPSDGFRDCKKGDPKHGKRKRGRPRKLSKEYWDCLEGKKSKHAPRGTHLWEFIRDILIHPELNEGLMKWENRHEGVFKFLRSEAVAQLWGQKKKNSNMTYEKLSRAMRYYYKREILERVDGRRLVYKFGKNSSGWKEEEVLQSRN
As to conditions: protein: recombinant; tags: N-terminal GST; dsDNA, one strand shown. The method, boiled down: as §1

In the next assay the target is CRX (Homo sapiens, UniProt O43186 1-299). As to conditions: protein: recombinant; tags: N-terminal GST; dsDNA, one strand shown. The method, boiled down: as §1
Chain of CRX (O43186 whole entry): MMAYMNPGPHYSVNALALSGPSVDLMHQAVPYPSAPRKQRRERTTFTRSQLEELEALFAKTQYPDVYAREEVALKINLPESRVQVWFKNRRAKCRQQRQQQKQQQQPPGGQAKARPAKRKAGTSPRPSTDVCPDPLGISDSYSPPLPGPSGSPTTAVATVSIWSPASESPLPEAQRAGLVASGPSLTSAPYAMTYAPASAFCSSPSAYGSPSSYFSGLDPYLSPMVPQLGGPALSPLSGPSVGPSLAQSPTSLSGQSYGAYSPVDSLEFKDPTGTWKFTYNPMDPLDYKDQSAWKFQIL
The target in another assay is ETV1 (Homo sapiens, UniProt P50549 1-477). As to conditions: protein: recombinant; tags: N-terminal GST; dsDNA, one strand shown. In a few lines:
as §1

Chain of HSF1 (Q00613 whole entry): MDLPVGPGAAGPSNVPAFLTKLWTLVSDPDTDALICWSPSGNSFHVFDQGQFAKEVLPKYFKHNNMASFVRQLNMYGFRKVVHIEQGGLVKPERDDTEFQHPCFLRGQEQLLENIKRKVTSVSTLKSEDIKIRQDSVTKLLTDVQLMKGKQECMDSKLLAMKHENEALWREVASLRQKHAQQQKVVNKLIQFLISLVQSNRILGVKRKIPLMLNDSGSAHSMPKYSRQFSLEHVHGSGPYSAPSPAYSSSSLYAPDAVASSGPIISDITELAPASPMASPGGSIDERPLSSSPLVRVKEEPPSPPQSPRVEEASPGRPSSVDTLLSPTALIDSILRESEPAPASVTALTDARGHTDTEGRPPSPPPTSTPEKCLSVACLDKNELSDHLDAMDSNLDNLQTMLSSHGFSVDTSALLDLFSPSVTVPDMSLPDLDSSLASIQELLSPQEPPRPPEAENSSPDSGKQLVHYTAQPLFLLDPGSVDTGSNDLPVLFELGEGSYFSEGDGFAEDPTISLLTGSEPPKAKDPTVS
Chain of ELF4 (Q99607 whole entry): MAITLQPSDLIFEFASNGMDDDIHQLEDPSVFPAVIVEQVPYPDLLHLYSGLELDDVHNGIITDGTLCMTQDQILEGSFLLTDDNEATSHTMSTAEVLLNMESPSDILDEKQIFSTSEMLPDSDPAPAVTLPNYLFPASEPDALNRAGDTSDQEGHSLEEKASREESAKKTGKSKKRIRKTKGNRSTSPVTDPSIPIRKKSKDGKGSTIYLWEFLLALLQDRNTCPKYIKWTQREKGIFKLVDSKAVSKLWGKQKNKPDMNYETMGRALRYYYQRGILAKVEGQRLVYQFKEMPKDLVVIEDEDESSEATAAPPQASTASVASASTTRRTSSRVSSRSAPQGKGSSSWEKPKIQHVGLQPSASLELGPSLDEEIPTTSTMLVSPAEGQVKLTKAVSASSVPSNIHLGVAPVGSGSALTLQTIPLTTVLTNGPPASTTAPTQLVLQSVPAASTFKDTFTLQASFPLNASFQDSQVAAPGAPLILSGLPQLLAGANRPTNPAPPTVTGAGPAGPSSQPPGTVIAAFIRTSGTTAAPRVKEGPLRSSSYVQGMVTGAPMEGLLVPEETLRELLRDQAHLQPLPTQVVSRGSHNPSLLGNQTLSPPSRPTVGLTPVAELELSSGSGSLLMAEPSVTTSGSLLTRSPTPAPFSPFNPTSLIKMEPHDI
Chain of ETV5 (P41161 whole entry): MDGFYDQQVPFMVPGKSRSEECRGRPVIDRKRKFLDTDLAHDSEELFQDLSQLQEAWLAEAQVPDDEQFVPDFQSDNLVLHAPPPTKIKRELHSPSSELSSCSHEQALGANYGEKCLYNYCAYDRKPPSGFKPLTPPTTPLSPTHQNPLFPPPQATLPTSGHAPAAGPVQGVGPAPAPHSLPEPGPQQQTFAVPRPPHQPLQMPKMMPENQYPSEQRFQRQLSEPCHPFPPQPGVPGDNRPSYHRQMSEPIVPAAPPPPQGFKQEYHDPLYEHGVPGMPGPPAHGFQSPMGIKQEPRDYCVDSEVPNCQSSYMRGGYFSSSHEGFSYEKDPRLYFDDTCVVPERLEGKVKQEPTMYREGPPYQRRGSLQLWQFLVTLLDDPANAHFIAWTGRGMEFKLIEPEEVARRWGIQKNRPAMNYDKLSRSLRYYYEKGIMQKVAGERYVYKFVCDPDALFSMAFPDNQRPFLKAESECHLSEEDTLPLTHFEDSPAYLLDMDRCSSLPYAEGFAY
Chain of ETV1 (P50549 whole entry): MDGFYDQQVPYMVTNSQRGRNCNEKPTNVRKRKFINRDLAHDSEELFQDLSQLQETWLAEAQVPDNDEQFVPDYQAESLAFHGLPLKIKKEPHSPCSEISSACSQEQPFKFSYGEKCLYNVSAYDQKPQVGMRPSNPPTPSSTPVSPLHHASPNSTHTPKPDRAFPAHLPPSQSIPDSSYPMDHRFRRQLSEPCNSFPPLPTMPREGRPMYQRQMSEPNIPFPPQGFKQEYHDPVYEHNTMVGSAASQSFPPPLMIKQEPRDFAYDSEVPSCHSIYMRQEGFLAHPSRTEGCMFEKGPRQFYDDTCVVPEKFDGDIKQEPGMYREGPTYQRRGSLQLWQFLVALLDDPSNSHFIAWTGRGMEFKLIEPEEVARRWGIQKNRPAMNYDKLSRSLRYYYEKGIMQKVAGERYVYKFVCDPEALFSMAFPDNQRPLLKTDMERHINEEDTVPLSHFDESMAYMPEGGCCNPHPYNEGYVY

On to AGGTCT, for which the binding signal with FEV is 1.11 fold enrichment (6-mer frequency, TF over GST control); with ETV5, 1.2 fold enrichment (6-mer frequency, TF over GST control); with HSF1, 1.09 fold enrichment (6-mer frequency, TF over GST control); with SPIC, 1.13 fold enrichment (6-mer frequency, TF over GST control); with ELF4, 1.2 fold enrichment (6-mer frequency, TF over GST control); in the assay with ELK4 it was 1.23 fold enrichment (6-mer frequency, TF over GST control). The binding signal with ETV2 is 1.23 fold enrichment (6-mer frequency, TF over GST control); with ELF3, 1.08 fold enrichment (6-mer frequency, TF over GST control); with CRX it was 1.21 fold enrichment (6-mer frequency, TF over GST control); with ETV1, 1.16 fold enrichment (6-mer frequency, TF over GST control).
In the case of ATTGCA, the binding signal was 1.15 fold enrichment (6-mer frequency, TF over GST control) with FEV; 1.17 fold enrichment (6-mer frequency, TF over GST control) in the assay with ETV5; 1.06 fold enrichment (6-mer frequency, TF over GST control) with HSF1; 1.1 fold enrichment (6-mer frequency, TF over GST control) with SPIC; 1.19 fold enrichment (6-mer frequency, TF over GST control) in the assay with ELF4; 1.28 fold enrichment (6-mer frequency, TF over GST control) in the assay with ELK4. In addition, the binding signal with ETV2 was 1.31 fold enrichment (6-mer frequency, TF over GST control); with ELF3 it was 1.13 fold enrichment (6-mer frequency, TF over GST control); in the assay with CRX it was 1.11 fold enrichment (6-mer frequency, TF over GST control); with ETV1 it was 1.17 fold enrichment (6-mer frequency, TF over GST control).
Consider CGCCTT, for which the binding signal with FEV is 1.39 fold enrichment (6-mer frequency, TF over GST control); with ETV5 it was 1.37 fold enrichment (6-mer frequency, TF over GST control); with HSF1, 1.32 fold enrichment (6-mer frequency, TF over GST control); with SPIC, 1.47 fold enrichment (6-mer frequency, TF over GST control); with ELF4, 1.54 fold enrichment (6-mer frequency, TF over GST control); with ELK4, 1.52 fold enrichment (6-mer frequency, TF over GST control). The binding signal with ETV2 was 1.64 fold enrichment (6-mer frequency, TF over GST control); in the assay with ELF3 it was 1.26 fold enrichment (6-mer frequency, TF over GST control); with CRX it was 1.38 fold enrichment (6-mer frequency, TF over GST control); in the assay with ETV1, 1.38 fold enrichment (6-mer frequency, TF over GST control).
AACTGG: the binding signal is 1.12 fold enrichment (6-mer frequency, TF over GST control) in the assay with FEV; 1.21 fold enrichment (6-mer frequency, TF over GST control) in the assay with ETV5; 1.25 fold enrichment (6-mer frequency, TF over GST control) in the assay with HSF1; 1.38 fold enrichment (6-mer frequency, TF over GST control) with SPIC; 1.25 fold enrichment (6-mer frequency, TF over GST control) in the assay with ELF4; 1.27 fold enrichment (6-mer frequency, TF over GST control) with ELK4. In addition, the binding signal was 1.31 fold enrichment (6-mer frequency, TF over GST control) with ETV2; 1.17 fold enrichment (6-mer frequency, TF over GST control) with ELF3; 1.16 fold enrichment (6-mer frequency, TF over GST control) in the assay with CRX; 1.14 fold enrichment (6-mer frequency, TF over GST control) in the assay with ETV1.
Take ATACAA: the binding signal was 1.09 fold enrichment (6-mer frequency, TF over GST control) in the assay with FEV; 1.15 fold enrichment (6-mer frequency, TF over GST control) with ETV5; 1.03 fold enrichment (6-mer frequency, TF over GST control) with HSF1; 1.06 fold enrichment (6-mer frequency, TF over GST control) in the assay with SPIC; 1.17 fold enrichment (6-mer frequency, TF over GST control) with ELF4; 1.08 fold enrichment (6-mer frequency, TF over GST control) in the assay with ELK4. Moreover, the binding signal with ETV2 was 1.04 fold enrichment (6-mer frequency, TF over GST control); with ELF3, 1.16 fold enrichment (6-mer frequency, TF over GST control); in the assay with CRX, 1.07 fold enrichment (6-mer frequency, TF over GST control); with ETV1, 1.13 fold enrichment (6-mer frequency, TF over GST control).
TTACTT: the binding signal is 1.55 fold enrichment (6-mer frequency, TF over GST control) with FEV; 1.53 fold enrichment (6-mer frequency, TF over GST control) with ETV5; 1.41 fold enrichment (6-mer frequency, TF over GST control) with HSF1; 1.33 fold enrichment (6-mer frequency, TF over GST control) with SPIC; 1.46 fold enrichment (6-mer frequency, TF over GST control) with ELF4; 1.33 fold enrichment (6-mer frequency, TF over GST control) with ELK4. Also, the binding signal in the assay with ETV2 is 1.66 fold enrichment (6-mer frequency, TF over GST control); with ELF3 it was 1.75 fold enrichment (6-mer frequency, TF over GST control); in the assay with CRX it was 1.95 fold enrichment (6-mer frequency, TF over GST control); with ETV1, 1.55 fold enrichment (6-mer frequency, TF over GST control).
Take TATCCG: the binding signal was 4.84 fold enrichment (6-mer frequency, TF over GST control) with FEV; 2.85 fold enrichment (6-mer frequency, TF over GST control) with ETV5; 1.54 fold enrichment (6-mer frequency, TF over GST control) with HSF1; 2.38 fold enrichment (6-mer frequency, TF over GST control) with SPIC; 2.2 fold enrichment (6-mer frequency, TF over GST control) with ELF4; 2.29 fold enrichment (6-mer frequency, TF over GST control) with ELK4. In addition, the binding signal was 2.68 fold enrichment (6-mer frequency, TF over GST control) in the assay with ETV2; 2.33 fold enrichment (6-mer frequency, TF over GST control) with ELF3; 1.95 fold enrichment (6-mer frequency, TF over GST control) with CRX; 2.72 fold enrichment (6-mer frequency, TF over GST control) in the assay with ETV1.
